We go through 60 compounds from ChEMBL document CHEMBL3988442, “University of Dundee, Small-Polar-MMV Screening Library” (2021).

Screen size: about 66,000 compounds; about 960 (1.5%) showed an effect of 50% or more. For the sample, strong results were picked, then their nearest neighbours and some compounds at random.

The assay relates to Trypanosoma brucei. The assay is described as follows: Trypanosoma brucei 72 hour study. Type of assay: functional, organism-based. Details: scale not given: in the data most compounds retested in dose-response had high values.

Take `C/N=C1/c2cc3cc(OC)ccc3n2CCN1Cc1ccccc1.Cl`: the “Percent Effect” value (30 µM, 30.03 µM) is on record as 62.06%. Regarding `Cc1cnc2n(c1=O)CC(C(=O)Nc1ccon1)CS2` (stereo not given), under “30 µM, 30.03 µM”, the “Percent Effect” value is -0.7773%. As for `COc1cccc(Nc2nc(C3CCNCC3)c3ccccn23)c1.Cl`, where the note is “30.3 µM, […]”, the “Percent Effect” value is listed as 24.37%. In the case of `O=C(O)C(F)(F)F.c1cnc(N2CCC3(CC2)CN(CC2CC2)c2ccccc23)nc1`, the “Percent Effect” value (30.3 µM, […]) came to 99.63%. `Cc1nc[nH]c1CN1CCC2(CC1)CC(Nc1ncccn1)CO2.O=C(O)C(F)(F)F` (stereo not given): under “30 µM, 30.03 µM”, the “Percent Effect” value is -22.29%. As for `NC(=O)c1c[nH]nc1NC(=O)c1cccc(Cl)c1`, where the note is “30.3 µM, […]”, the “Percent Effect” value was -12.02%. In the case of `COCCn1c2c(ccc1=O)CC(NS(C)(=O)=O)CC2` (stereo not given), the “Percent Effect” value (30 µM, 30.03 µM) is given as -56.59%. For `Cc1cccc(C2CCCN2Cc2nc(N)nc(N(C)C)n2)c1C` (stereo not given), the “Percent Effect” value (30 µM, 30.03 µM) was 100.5%. With `Cl.Cn1ncc2c1CCCC2NCc1cccc(F)c1` (stereo not given), where the note is “30.3 µM, […]”, the “Percent Effect” value was -9.663%. For the compound `COCCN1CC[C@H](OC)[C@@H]1Cc1ccccc1.O=C(O)C(F)(F)F`, the “Percent Effect” value (30 µM, 30.03 µM) is -24.73%. As to `CN(C)S(=O)(=O)c1ccc(-c2nc(C#N)c(NC3CCCCC3)o2)o1`, the “Percent Effect” value (30 µM, 30.03 µM) is on record as -26.33%. For the compound `C=C1C(C)(C)[C@H]2CC[C@]1(C(=O)N1CCC(Cn3cc(CO)nn3)CC1)C2`, the “Percent Effect” value (30 µM, 30.03 µM) was -32.31%. As for `COc1cccc(-c2noc(C3CCN(Cc4ccccc4F)C3)n2)c1.Cl` (stereo not given), under “30.3 µM, […]”, the “Percent Effect” value worked out at -18.78%. `Cc1ccc2nc(-c3nc4c([nH]3)CCCNC4=O)cn2c1`: for the setting “30 µM, 30.03 µM”, the “Percent Effect” value was found to be 99.29%. As for `CCN1C(=O)CC[C@]12CC[C@@H](NC(=O)c1ccncc1F)CC2.O=C(O)C(F)(F)F`, the “Percent Effect” value (30.3 µM, […]) was 5.821%. Same read-out and setting: the value for `Cl.c1cncc(CNc2cncc(C3CCCN3)n2)c1` (stereo not given) was -3.878%. With `Cc1ccc(N2CCCC(c3[nH]ncc3Cc3ccccc3)C2)nn1` (stereo not given), the “Percent Effect” value (30 µM, 30.03 µM) is on record as 42.86%. Regarding `Cc1ccc(CN2CCC3(CC2)CC(CC(=O)NC(C)C)CO3)s1.O=C(O)C(F)(F)F` (stereo not given), the “Percent Effect” value (30.3 µM, […]) is -52.98%.

As to `C1CC(N2C[C@@H]3COC[C@]3(COCC3CCOCC3)C2)C1.O=C(O)C(F)(F)F`, the “Percent Effect” value (30.3 µM, […]) came out at -71.78%. With `COc1cc(CCC(=O)N2CCC(c3cc4ncc(C)nc4[nH]3)C2)on1` (stereo not given), the “Percent Effect” value (30.3 µM, […]) was 31.83%. As to `COCC1N(S(=O)(=O)c2cn(C)cn2)[C@H]2CC[C@]1(O)CC2` (stereo not given in full), the “Percent Effect” value (30.3 µM, […]) is given as -23.23%. For the compound `CSc1ccc(C(CNC(C)=O)N2CCc3sccc3C2)cc1` (stereo not given), where the note is “30.3 µM, […]”, the “Percent Effect” value is on record as 7.525%. In the case of `CN(C)[C@@H]1CN(Cc2ccccc2O)C[C@H]1c1cn(C)c2ccccc12.Cl`, the “Percent Effect” value (30.3 µM, […]) is recorded as 100%. For `Cn1ncc2c(N3CCN4CCCCC4C3)nc(C3CCCC3)nc21` (stereo not given), for the setting “30 µM, 30.03 µM”, the “Percent Effect” value is listed as -37.34%.

On to `COc1ccc(C[C@H]2CN(Cc3ccoc3)CC[C@@H]2OC)cc1.O=C(O)C(F)(F)F`, for which the “Percent Effect” value (30.3 µM, […]) is -8.959%. As to `O=C(Cc1cccc(F)c1)N1CCc2ncnc(NC3CC3)c2CC1.O=C(O)C(F)(F)F`, where the note is “30.3 µM, […]”, the “Percent Effect” value was determined as -65.72%. Consider `COCCNc1cc(C2CCCNC2)ccn1.Cl` (stereo not given), for which the “Percent Effect” value (30.3 µM, […]) was 9.179%. As to `Cl.O=C(Nc1cccc(F)c1)C1=NOC2(CCNCC2)C1`, the “Percent Effect” value (30.3 µM, […]) is -7.13%.

For the compound `O=S(=O)(CCNCc1cc(O)c2cc(F)ccc2n1)N1CCCC1`, the “Percent Effect” value (30 µM, 30.03 µM) is listed as 71.96%.

Turning to `CN(Cc1ccco1)C[C@H]1OC[C@@H]2CN(c3ncc(F)cn3)CC[C@@H]21.O=C(O)C(F)(F)F.O=C(O)C(F)(F)F`, under “30.3 µM, […]”, the “Percent Effect” value is on record as -14.08%. Regarding `Cc1sc2c(C3CCNCC3)nc(Nc3cccc(F)c3)n2c1C.Cl`, the “Percent Effect” value (30.3 µM, […]) was determined as 99.26%. On to `Cl.Cn1cc(CN(Cc2ccccc2)Cc2ccccn2)cn1`, for which the “Percent Effect” value (30.3 µM, […]) worked out at -17.42%. `Fc1cnc(N2C[C@@H]3COC[C@]3(COc3ccccn3)C2)nc1.O=C(O)C(F)(F)F.O=C(O)C(F)(F)F`: the “Percent Effect” value (30.3 µM, […]) is listed as -2.43%. `COc1cccc(N2Cc3nc(=O)n(C(C)C)n3C2=O)c1`: the “Percent Effect” value (30 µM, 30.03 µM) came to -40.88%. Consider `CC(NC(=O)NCCCN1CCCCCC1=O)c1nncn1C` (stereo not given), for which the “Percent Effect” value (30.3 µM, […]) is -29.33%. Take `Cc1cc(=O)[nH]c(-n2nc(-c3ccccc3)cc2N)n1`: the “Percent Effect” value (30 µM, 30.03 µM) is recorded as -3.849%. For the compound `CCn1cc(-c2cc(-c3cc(CN(C)C)cs3)nc(N)c2C#N)c(C)n1`, under “30 µM, 30.03 µM”, the “Percent Effect” value came out at -4.566%. The same measure, in the same setting: next, `CCCn1cc(-c2cc(-c3c[nH]cn3)c(C#N)c(N)n2)c(C)n1`: 58.89%.

For `Cc1occc1C(=O)N1CCC[C@]2(C[C@@H](OCc3ccccn3)CO2)C1.O=C(O)C(F)(F)F`, the “Percent Effect” value (30.3 µM, […]) is -89.01%. With `CCCn1cc(-c2cc(-c3cc(CC)n[nH]3)c(C#N)c(N)n2)c(C)n1`, the “Percent Effect” value (30 µM, 30.03 µM) is given as 41.43%.

Consider `CCOC(=O)C1CCCN(Cc2c[nH]nc2-c2cc3ccccc3o2)C1` (stereo not given), for which, where the note is “30.3 µM, […]”, the “Percent Effect” value was 15.89%. In the case of `COc1cccc(-c2noc(-c3ccc(NCC4CC4)nc3)n2)c1OC`, the “Percent Effect” value (30 µM, 30.03 µM) is listed as 64.24%.

For the compound `Cl.Clc1ccccc1OCCc1cc(C2CCNC2)n[nH]1` (stereo not given), the “Percent Effect” value (30.3 µM, […]) is -6.852%. On the same count and under the same terms, the value for `COCCn1cc(NC(=O)NCC(C)N2CCOCC2)cn1` (stereo not given) was -22.83%. With `CC(Nc1cccc(F)c1C#N)c1cccc(S(N)(=O)=O)c1` (stereo not given), under “30 µM, 30.03 µM”, the “Percent Effect” value stood at 70.17%. In the case of `Cc1cc(C(=O)NCc2cc(C)oc2C)no1`, the “Percent Effect” value (30 µM, 30.03 µM) is listed as -30.84%.

With `Cc1ccsc1CN1CCC(n2cc(C(O)c3ccccc3)nn2)CC1` (stereo not given), the “Percent Effect” value (30.3 µM, […]) is reported as -15.95%.

As for `CSCCC(NC(N)=O)C(=O)NCc1c(C)nn(-c2ccccc2)c1C` (stereo not given), under “30 µM, 30.03 µM”, the “Percent Effect” value is -20.96%. On to `C1CCC(CNC2CCCN(Cc3noc(C4CC4)n3)C2)CC1` (stereo not given), for which the “Percent Effect” value (30.3 µM, […]) is recorded as 78.83%. For the compound `CCSc1cncc(N2CCC(C(=O)Nc3ccccn3)CC2)n1`, the “Percent Effect” value (30.3 µM, […]) is on record as 12.36%.

Consider `O=c1[nH]ncc(NCCOc2ccc3c(c2)CCC3)c1Cl`, for which, under “30 µM, 30.03 µM”, the “Percent Effect” value is 6.404%. The same measure, in the same setting: the value for `CO[C@H]1CN(C(C)C)C[C@@H]1NC(=O)Nc1ccc(C(F)(F)F)cc1` was 82.01%; that for `CC(C)c1noc(CCNC(=O)NCC2COc3ccccc3O2)n1` (stereo not given) was -35.89%. On to `CO[C@@H]1CCN(Cc2cnn(C)c2)[C@@H]2CN(Cc3cccnc3)C[C@@H]21.O=C(O)C(F)(F)F.O=C(O)C(F)(F)F.O=C(O)C(F)(F)F`, for which, under “30 µM, 30.03 µM”, the “Percent Effect” value was -0.5656%. `Cc1nc(-c2ccccc2)sc1C(=O)N(C1CC1)C1CC(=O)NC1=O` (stereo not given): where the note is “30 µM, 30.03 µM”, the “Percent Effect” value was 37.33%. With `Oc1ccc(-c2c(-c3ccccc3)ncn2C[C@H]2CCCN2)cc1`, the “Percent Effect” value (30 µM, 30.03 µM) is reported as 67.04%. The same measure, in the same setting: the value for `Cc1ccc2c(n1)N(CCN(C)C)CCN(C(=O)c1ccc[nH]1)C2.O=C(O)C(F)(F)F.O=C(O)C(F)(F)F` was 4.99%. As for `COc1ccc(CN2CCOCC3(CCN(C4CCOCC4)C3)C2)cc1.O=C(O)C(F)(F)F.O=C(O)C(F)(F)F` (stereo not given), where the note is “30 µM, 30.03 µM”, the “Percent Effect” value was 20.44%. Take `COCCNC(=O)[C@H]1CN(Cc2csc(C)n2)C[C@H]2OCC[C@@H]12.O=C(O)C(F)(F)F.O=C(O)C(F)(F)F`: under “30 µM, 30.03 µM”, the “Percent Effect” value is listed as -11.19%.

For the compound `CCNC(=O)NCCc1csc(N2CCCC2)n1`, the “Percent Effect” value (30 µM, 30.03 µM) is -10.34%.
